Screens: PubChem BioAssay, The Scripps Research Institute Molecular Screening Center
Sampled rows, rich in hits. Any-hit rate of the full collection: about 3.5%.
GPR151 activ = activates the human receptor GPR151; 650,000 tested, 1% active; activation, % at 11.2 µM; Q8TDV0; PathHunter beta-arrestin GPR151 cells, luminescence; in the data active = activation above about 4.9%;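 note: 0% = median of compound wells and 100% = cells with positive control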
Target sequence (Q8TDV0 whole entry, looked up): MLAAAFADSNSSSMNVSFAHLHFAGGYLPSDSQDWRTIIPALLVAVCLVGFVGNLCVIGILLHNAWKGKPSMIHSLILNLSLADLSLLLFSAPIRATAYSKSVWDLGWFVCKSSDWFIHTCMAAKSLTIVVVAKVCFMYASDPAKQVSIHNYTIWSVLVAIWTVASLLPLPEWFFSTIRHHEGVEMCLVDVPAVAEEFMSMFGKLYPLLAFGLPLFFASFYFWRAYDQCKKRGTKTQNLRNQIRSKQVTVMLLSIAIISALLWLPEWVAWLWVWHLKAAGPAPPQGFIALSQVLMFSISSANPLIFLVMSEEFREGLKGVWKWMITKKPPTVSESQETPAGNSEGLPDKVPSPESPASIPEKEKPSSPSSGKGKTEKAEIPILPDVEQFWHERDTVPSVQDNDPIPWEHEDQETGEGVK
TEAD-YAP block = TEAD-YAP interaction inhibition; HEK-TIYL cells, TEAD-Gal4/YAP UAS-luciferase luminescence; inhibition, % at 9.12 µM; 640,000 tested, 1.4% active; in the data active = inhibition above about 32%;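 note: 0% = median of test compound wells and 100% = reference inhibitor wells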
FBW7 activator = activators of human E3 ligase FBW7; AlphaScreen FBW7–phospho-cyclin E peptide binding, activator screen; normalized activity (activation), % at 26.1 µM; Q969H0; 650,000 tested, 0.13% active; in the data active = normalized activity above about 1.9%;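 note: purified mutant Fbw7 with reduced substrate affinity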
MITF inh = human MITF inhibition, primary screen; AID 1259374; 650,000 tested, 0.91% active; inhibition, % at 2.6 µM; AlphaScreen MITF homodimerization, bead proximity signal; O75030; in the data active = inhibition above about 50%;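 note: 0% = vehicle wells with protein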
GPR151 confirm = confirmation of human GPR151 activators | shares compounds with GPR151 activ | activation, % at 11.2 µM | GPR151 PathHunter beta-arrestin cells, luminescence, 90 min; % of EA-reagent control over plate median | 6,700 tested, under 10 active;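 active = mean percent activation across replicates above the confirmation screen cutoff of 4.91%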
GPR119 counter = GPR119 activation, counter-screen for GPR151 activators; AID 1508611; activation, % at 11.2 µM; GPR119 PathHunter beta-arrestin cells, luminescence, 90 min; 0 = compound-well median, 100 = enzyme-acceptor control; 6,700 tested, 0.3% active; shares compounds with GPR151 activ;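 active = mean percent activation in the counterscreen above 29.09%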;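 note: counterscreen on off-target GPR119 to flag nonselective hits from the GPR151 activator screen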
Starred values were filed as active, the others as inactive; · = no result given; ! = not confirmed by another sample.

SMILES	GPR151 activ	TEAD-YAP block	FBW7 activator	MITF inh	GPR151 confirm	GPR119 counter
COc1cccc(-n2c(SCC(=O)N3CCC(C)CC3)nc3n[nH]c(C)c3c2=N)c1	0	13	0	15	·	·
Cc1cc2c(cc3c(=O)n(CC(=O)N4CCCC(C)C4)nc(C)n32)s1 (configuration not stated)	0	2	0	17	·	·
O=C1c2ccccc2C(=O)N1OS(=O)(=O)c1ccc(Cl)cc1	17*	2	1	14	0	4
O=c1c2c3c(sc2ncn1/N=C/c1ccc(O)c(O)c1O)CCCC3	5.4*	-7	0	58*	-1	-10
CN1CCN(Cc2nc(-c3ccc(F)cc3)cs2)CC1CCO (configuration not stated)	-3	-4	0	9	·	·
N#Cc1ccccc1NC(=O)COC(=O)C1CCN(C(=O)Nc2ccccc2)CC1	-1	-5	0	13	·	·
O=C(NCc1ccccc1)c1cnc2cc(-c3cn[nH]c3)ccn12	6.2*	-10	0	1	0	12
CC(=O)c1ccc(NC(=O)CSc2ccc3nnc(-c4ccc(C)cc4)n3n2)cc1	5.8*	6	0	12	-1	8
COc1ccc(CNc2sc3c(c2C(=O)Nc2cc(Cl)ccc2OC)CCC3)cc1	0	1	0	11	·	·
COc1ccc(C#C[C@@H]2C=C[C@H](OC(C)=O)[C@@H](COC(C)=O)O2)cc1	9.3*!	·	0	-8	1	-5
Cc1nnc(SCC(=O)Nc2ccc(Cl)c(Cl)c2)s1	0	18	0	10	·	·
CC1CCC(=NNc2nc3ccccc3[nH]2)CC1 (configuration not stated)	1	-20	0	42	·	·
CCCCOc1ccc(C2=N/C(=C\c3ccc(OC(C)=O)c(OC)c3)C(=O)O2)cc1	3	6	0	6	·	·
O=C(NCCN1CCOCC1)C1CCN(c2ccc(NCc3cccnc3)nn2)CC1	6.1*	9	0	4	0	4
CCc1cc2c(SCC(=O)c3cccs3)ncnc2s1	5.1*	-15	0	8	-1	-13
CSc1ncccc1C(=O)OCCOc1ccc(Br)cc1	6.3*	-2	0	-17	0	-3
COc1ccc2nc(NC(=O)c3cc(Br)ccc3Cl)sc2c1	-1	-18	0	1	·	·
COc1ccc(OC)c(/C=N/NC(=O)Cc2n[nH]c(=O)[nH]c2=O)c1	0	9	0	10	·	·
CCC[C@@H]1NC(=O)[C@@H]2C[C@H](NCc3cccc(Cl)c3)CN2C1=O	1	18	0	-5	·	·
Cc1ccc2nc(/C(C#N)=C\c3ccccc3OCC#N)[nH]c2c1	5.1*	-28	0	10	2	7
O=C1ON=C(c2ccccc2)/C1=C/c1c(OCc2ccc(Cl)cc2)ccc2ccccc12	0	-62	0	21	·	·
COC(=O)CN1C(=O)S/C(=C/c2cc(OC)c(O)c([N+](=O)[O-])c2)C1=O	1	8	0	10	·	·
O=C(Nc1ccc(F)c(F)c1)c1cc(=O)n(-c2ccccc2)c(=O)[nH]1	-1	-3	0	-3	·	·
O=C(CCC/C=C\C[C@@H]1[C@@H](/C=C/[C@@H](O)CCc2ccccc2)[C@H](O)C[C@@H]1O)NC(CO)CO	1	·	·	-17	·	·
CCOC(=O)c1c(NC(=O)CSc2ccccn2)sc2c1CCCC2	6.8*	-11	0	11	0	-3
SMILES	GPR151 activ	TEAD-YAP block	FBW7 activator	MITF inh	GPR151 confirm	GPR119 counter
CN(Cc1ccccc1)C(=O)c1ccc2c(=O)n(CCc3ccccc3)c(SCc3cccc([N+](=O)[O-])c3)nc2c1	11*	1	0	-5	-1	-16
COc1cc(CO)cc(Cl)c1OCc1ccccc1C#N	6.7*	1	0	3	0	-7
COC(=O)c1ccc(COC(=O)c2ccc([N+](=O)[O-])c(C)c2)cc1	-1	-7	0	2	·	·
COc1ccccc1-n1c(C)cn2c3c(=O)n(CCc4ccccc4)c(=O)n(C)c3nc12	0	4	0	-2	·	·
CN(CC(=O)Nc1ccccc1F)S(=O)(=O)c1cccc2cnccc12	5.4*	37*	0	6	0	-6
C#Cc1cccc(N2C(=O)c3cc4ccccc4c(-c4ccccc4)c3C2=O)c1	5.4*	7	0	7	1	-5
CC(C)N(Cc1nc(-c2ccccc2)no1)C(=O)c1ccccc1F	-1	11	1	13	·	·
CCCC(=O)Nc1ccc(NC(=O)c2cnccn2)cn1	8.0*	-9	1	-8	-1	-6
COCCNCC(=O)Nc1nnc(C)s1	-1	2	0	14	·	·
O=C1CCCC2=C1C(c1cc([N+](=O)[O-])ccc1O)C1C(=O)c3ccccc3C1=N2 (configuration not stated)	1	18	-1	12	·	·
CC1=C(C(=O)Nc2ccccc2F)C(c2ccccn2)C2=C(CC(C)(C)CC2=O)N1 (configuration not stated)	0	4	0	11	·	·
CCN(CC)c1ccc(/C=C2\SC(=S)N(C)C2=O)cc1	0	9	0	-2	·	·
Cc1[nH]n(-c2ccccc2)c(=O)c1N=Nc1cccc2c(=O)[nH][nH]c(=O)c12	-1	5	0	10	·	·
O=C(NCc1nc(-c2ccccc2)no1)c1ccccc1Cl	0	-9	0	1	·	·
CCN(C(=O)Cc1nc(-c2ccc(OC)cc2)no1)c1ccccc1C	8.9*	7	0	6	1	-6
CN(CC(=O)Nc1cccc(F)c1)CC(=O)Nc1ccccc1-c1ccccc1	0	2	0	-1	·	·
CCOC(=O)COc1ccc(/C=C2\C=C(c3ccc(Br)cc3)OC2=O)cc1OC	13*	6	0	-14	2	14
O=S(=O)(/N=C(\Nc1nccs1)c1ccccc1)c1cccs1	-3	-7	0	25	·	·
Cc1ccc(CN2CCc3nnc(CNC(=O)c4ccccc4)n3CC2)cc1	6.0*	5	0	6	0	5
O=C(COc1ccc(Cl)cc1Cl)Nc1cccc(NC(=O)c2ccco2)c1	11*	-23	0	8	0	2
N#C/C(=C\c1ccc2c(c1)OCO2)C(=O)Nc1ccc(Cl)c([N+](=O)[O-])c1	6.0*	4	0	16	1	-12
NC(Cc1cc(I)c(Oc2ccc(O)c(I)c2)c(I)c1)C(=O)O (configuration not stated)	6.4*	10	0	2	0	1
Cc1ccc(S(=O)(=O)N/N=C/c2cc([N+](=O)[O-])ccc2O)cc1[N+](=O)[O-]	1	0	0	8	·	·
